# Experimental data from PubChem BioAssay (NCI).
# This is part of a sample that, as a whole, favours compounds with a hit. Of some 79,000 tested, about 15% had one in any assay. Unmarked numbers belong to inactive results. Active and inactive are the calls of the source. Rule as the data show it: active = growth inhibition above about 70%; inactive = the rest.
# Columns and labels:
# [1] = NCI Yeast Anticancer Drug Screen. Data for the rad50 strain (AID 155);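 also: 0% = growth of vehicle-only cultures of the same strain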; details: S. cerevisiae rad50 strain growth inhibition; at 50.0 µM; stronger effect = higher value
# Outline: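 Relative growth inhibition (compound vs vehicle) was measured in yeast with a defined repair-gene alteration.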
# [2] = NCI Yeast Anticancer Drug Screen. Data for the mec2-1 strain (AID 157); details: S. cerevisiae mec2-1 strain, at 50.0 µM, stronger effect = higher value
# Outline: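 Each compound was tested on mec2-1 yeast, a strain altered in DNA damage repair or cell cycle control. Growth inhibition is reported relative to vehicle.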
# [3] = NCI Yeast Anticancer Drug Screen. Data for the sgs1 mgt1 strain (AID 161);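 also: 0% = growth of cultures given vehicle only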; details: S. cerevisiae sgs1 mgt1 strain, at 50.0 µM, stronger effect = higher value
# Outline: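 Mutant yeast exposed to compound; growth scored against vehicle-only wells.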
# [4] = NCI Yeast Anticancer Drug Screen. Data for the cln2 rad14 strain (AID 165);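 also: 0% = growth equal to vehicle treated cultures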; details: S. cerevisiae cln2 rad14 strain, at 50.0 µM, stronger effect = higher value
# Outline: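 Test compounds were added to cln2 rad14 yeast cultures; inhibition of growth was then determined by comparison with vehicle treatment.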
# [5] = NCI Yeast Anticancer Drug Screen. Data for the bub3 strain (AID 167); details: S. cerevisiae bub3 mutant strain, at 50.0 µM, stronger effect = higher value
# Outline: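 Screening used yeast with an engineered genetic alteration affecting cell cycle control. Compound-exposed cultures were compared with vehicle cultures, and reduced growth was taken as inhibition.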
# [6] = NCI Yeast Anticancer Drug Screen. Data for the mlh1 rad18 strain (AID 175); details: S. cerevisiae mlh1 rad18 strain growth inhibition; at 50.0 µM; stronger effect = higher value
# Outline: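 Inhibition values reflect reduced growth of mutant yeast versus vehicle-treated controls following compound exposure; the mutations affect DNA damage repair.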
Structure (SMILES),growth inhibition [1],growth inhibition [2],growth inhibition [3],growth inhibition [4],growth inhibition [5],growth inhibition [6]
Cc1cc(C)c2ccc(=O)[nH]c2n1,-2.8%,-9%,2.6%,-3.05%,8.75%,8.2%
ClC1=CC(Cl)=C2N=C(N3CCCC3)N=C3N=C(C(Cl)(Cl)Cl)N=C1N32,-2.8%,22.6%,3.6%,-13.4%,3.2%,-20.4%
CC(=O)NNC(=O)c1ccc(Br)cc1,1.3%,-16.4%,0.5%,-3.2%,21.6%,-1.05%
CC(C)OC(=O)Nc1cccc(NC(=O)OCCCl)c1,7.1%,-3.65%,9.15%,-9.85%,-8.8%,-7.1%
COc1cc2c[n+](C)c3c(c2cc1OC)Cc1cc2c(cc1-3)OCO2,-27.5%,-13.2%,1.8%,18.9%,-14.7%,6.25%
O=C(c1ccccc1)[n+]1ccc2ccccc2c1,-19.1%,-21.2%,-4.35%,0.45%,-6.25%,-13.1%
FC(F)(F)C1(C(F)(F)F)C2CCC3(CC(F)(F)C(F)(F)S3)C1C2 (stereo unspecified),-1.05%,-27.9%,-4.25%,22.9%,7.65%,30.6%
CSc1nc(NC2OCC(O)C(O)C2O)cc(=O)[nH]1 (stereo unspecified),7.75%,-0.95%,10.8%,-2.25%,-13.8%,1.3%
COc1ccc(C[N+](C)(C)N)cc1OC,-13.8%,-18.2%,-21.9%,-9.7%,-40.5%,-34.1%
Fc1ccc2nc3ccccc3c(SCCNCCSc3c4ccccc4nc4ccc(F)cc34)c2c1,43.4%,-4.75%,17%,16.1%,1.5%,35.2%
COC(=NC(C)C)NC(C)C,6.3%,-17.2%,5.65%,14.2%,5.4%,14.4%
O=S(=O)(O)CCCCBr,3.6%,-31.4%,16.8%,-5%,-3%,13.5%
NC(N)=Nc1cccc2c1CC=CC2,0.2%,-3.45%,-5.3%,-5.7%,2%,-0.2%
CC(=O)/C=C/C=C\C=C/N=C(c1ccccc1)c1ccccc1,-7.5%,-1.1%,-2.7%,3%,26.1%,-3.85%
COC(=O)c1c(C)cc(OC(=O)c2c(C)cc(OC)c(C)c2OC)c(C)c1O,14.6%,3.5%,-2.15%,10.4%,-0.65%,4.65%
CCOC(=O)c1ccc(NC(=O)CNC2CCCCC2)cc1,-0.05%,-8.7%,-3.2%,-40.8%,4.55%,-26.1%
O=C1NC(=S)S/C1=C\c1c(Cl)cccc1Cl,56.9%,19%,61.1%,16.9%,27.9%,60.4%
CCCCCCn1ncc(=O)[nH]c1=O,4.2%,-6.7%,2.75%,-40.8%,6.6%,8.9%
c1ccc(-c2cnc(C3CCCCC3)o2)cc1,28%,-14.1%,14.8%,10.2%,17.1%,5.55%
CCOC(=O)C(CNCc1ccccc1)(c1ccccc1)c1ccccc1,-6.5%,-4.85%,-23.9%,-31.3%,9.95%,2.45%
CC(=O)OCC1OC(n2c(C)cc(C)c(C#N)c2=S)C(OC(C)=O)C(OC(C)=O)C1OC(C)=O (stereo unspecified),21.2%,16.6%,-5.35%,-14.9%,-6.05%,32.4%

Structure (SMILES),growth inhibition [1],growth inhibition [2],growth inhibition [3],growth inhibition [4],growth inhibition [5],growth inhibition [6]
CN[C@H]1CC[C@]23C[C@]24CC[C@]2(C)[C@@H]([C@H](C)N(C)C)CC[C@@]2(C)[C@@H]4CC[C@H]3C1(C)C,1.3%,-4.65%,9.2%,6.35%,8.25%,-63.8%
CCCC(C)C(O)CC (stereo unspecified),-27.1%,-28.9%,7.45%,13.3%,-19.5%,-10%
COc1cc2c3c(c1)-c1c(ccc(OC)c1Oc1nnnn1-c1ccccc1)CC3N(C)CC2 (stereo unspecified),30.4%,26.2%,28.9%,52.4%,27.8%,80.5% (active)
CN(C)c1ccc(/C=C2\N=C(c3ccc([N+](=O)[O-])cc3)OC2=O)cc1,1.35%,-6.75%,17.1%,6.95%,14.9%,7.55%
COc1cc2nncc(Sc3cnnc4ccccc34)c2cc1OC,19.1%,29.6%,18.6%,13.3%,36%,35.6%
CC(=O)OCCC(=O)Nc1cc([N+](=O)[O-])ccc1OCc1ccccc1,7.05%,1.6%,-6.45%,-3.8%,3.65%,-16%
OCCNc1ncnc2nc[nH]c12,-17.9%,-3.5%,-12.5%,65.5%,-46.5%,2.5%
CCc1ccc(N=Cc2cc(OC)c(OC)c(OC)c2)cc1,-4.2%,16.4%,29.4%,4.75%,14.2%,-6.45%
C/C(=N\NC(=S)N1CC2CCC(CC2)C1)c1cccc(C)n1,22.1%,-1.45%,18.8%,8.85%,18.4%,13.8%
O=c1[nH]c2cc([N+](=O)[O-])ccc2nc1/C=C(\O)c1ccco1,7.7%,-14.2%,7.9%,-0.65%,-18.7%,22.1%
O=C(O)COc1ccc2ccccc2c1,-15.4%,3.55%,-22.9%,-14.8%,4.15%,2.1%
CC1CC[P+](c2ccccc2)(c2ccccc2)CC1,22.9%,17.4%,30.3%,4.5%,22.1%,32.5%
Cc1nc(C)c(Cc2ccccc2)o1,1.05%,20.9%,18.1%,27.6%,5.3%,30.7%
CC/C(Cl)=N\OC(=O)Nc1ccccc1OC(F)(F)F,-24.1%,-15.4%,87.2% (active),-13.6%,18.6%,-89.6%
OCC1COc2ccc(Cl)cc2O1 (stereo unspecified) (tested in a mixture with another compound),-10.3%,-7.3%,2.65%,16.8%,6.85%,4.8%
CCN(Cc1ccc(CN(CC)C(=O)c2sc3ccccc3c2Cl)cc1)C(=O)c1sc2ccccc2c1Cl,-3.5%,-19.6%,-7.35%,-1.4%,-11.4%,-4.55%
Cc1cccc(C)c1NC(=O)Nc1cccc(C(F)(F)F)c1,-16.4%,-29.4%,-14.7%,-22.4%,-8.25%,-17.8%
CC1CNC2C(C)C3C(CC4C5CCC6CC(N=Cc7ccccc7O)CCC6(C)C5CCC43C)OC2(O)C1 (stereo unspecified),25.8%,-6.2%,-4.3%,-3.95%,0.3%,0.55%
ClCCCCC(Cl)(Cl)Cl,27.9%,27.6%,10.4%,-16.3%,21.9%,23.3%
CSc1c(C#N)c2c(Cl)ncnc2n1C(C)=O,1.7%,14.3%,9.95%,-71.5%,-7.5%,5.35%
